# Experimental data taken from ChEMBL document CHEMBL3988442, “University of Dundee, Small-Polar-MMV Screening Library” (2021).
# The campaign covered roughly 48,000 compounds. About 13,000 (27%) showed an effect of 50% or more. The list shows a part of the results.
# Tested on: Wolbachia pipientis
# Test: Anti-Wolbachia Cell-Based Screen
# Type: functional
# Design: scale not given: in the data most compounds retested in dose-response had high values
# Conditions: 5 µM
row,Structure (SMILES),Percent Effect
1,Cc1occc1C(=O)Nc1ccc(C(=O)NC[C@H]2CCCN2)cc1,-11.64%
2,CNC(=O)CC1CCN(C(=O)NCC2(c3ccccc3F)CC2)CC1,17.39%
3,Oc1ccc([C@H]2Oc3cc(O)cc(O)c3C[C@@H]2O)cc1,2.317%
4,COc1cc2c(nn1)CCN(CC(O)COc1ccc(C#N)cc1)C2 (centres undefined),-7.756%
5,Cn1ccc(C(=O)N2CCCC(c3cc4cccnc4c(O)n3)C2)n1 (centres undefined),126.9%
6,NC(=O)NCC1CCCCN1C(=O)c1cccc(C(F)(F)F)c1 (centres undefined),3.602%
7,O=C(Cn1cnnn1)N1CCCCC1Cn1cccn1 (centres undefined),-6.209%
8,O=C(Cn1cccn1)NCC1(c2ccccc2)CC1,8.498%
9,CN1CCCC1c1nnc2n1CCN(S(=O)(=O)c1ccccc1Cl)CC2 (centres undefined),104.7%
10,Cc1cccc(C2CCCN(C(=O)CN3CCC(C(N)=O)CC3)C2)c1 (centres undefined),-7.369%
11,CCNC(=O)CN1CCCN(C(=O)C2CCCc3[nH]ncc32)CC1 (centres undefined),2.738%
12,Cn1nccc1CNC(=O)Nc1cc(C(F)(F)F)c[nH]c1=O,-6.749%
13,COc1c(C2CCCN2Cc2cn3ccsc3n2)c(C)nn1C (centres undefined),3.624%
14,CC(C)CCn1ccc(NC2CCSC2)n1 (centres undefined),-1.669%
15,CCc1nccn1CC(=O)N1CCN(C2CCc3ccccc3C2)CC1 (centres undefined),-21%
16,CCNC(=O)[C@@H]1C[C@@H](NC(=O)c2ccc(C)s2)CN1Cc1ccccn1,112.7%
17,CC(=O)Nc1cc(C(=O)Nc2cc(CC(C)(C)C)nn2C)ccc1F,-21.96%
18,CCO[C@@H]1CCN(c2ccc(C)nn2)[C@@H]1Cc1cnn(C)c1,109.6%
19,Cc1cnn(C2CN(Cc3nnc(C4CC4)o3)C2)c1,1.311%
20,COc1ccc(-n2ncc(C(C)NC3CCOCC3)c2C)cc1 (centres undefined),-6.318%
21,O=C(NC1CCS(=O)(=O)c2ccccc21)c1sccc1C1CC1 (centres undefined),-7.789%
22,O=C(O)C(F)(F)F.O=C(O)C(F)(F)F.O=C(O)C(F)(F)F.c1cncc(CN2CCCC3(COCCN(c4cnccn4)C3)C2)c1 (centres undefined),-4.353%
23,O=c1ccc2c([nH]1)CCN(S(=O)(=O)c1ccc3c(c1)OCCO3)C2,2.836%
24,O=C(CSc1ccc2c(c1)OCCO2)NS(=O)(=O)c1cccs1,5.144%
25,Cn1cc(Cl)cc1C(=O)N1CCC2(CCCN(CC3CCC3)C2=O)C1 (centres undefined),-14.89%
26,Fc1cnc(N2CC[C@@H](N3CCOCC3)[C@@H]2Cc2ccncc2)nc1.O=C(O)C(F)(F)F.O=C(O)C(F)(F)F,-1.872%
27,Cc1nn(C)c(C)c1CC(=O)NCC1(C(N)=O)CCOCC1,121.1%
28,CCCN1CCC2(C1)c1ccccc1S(=O)(=O)N2Cc1ccccc1.O=C(O)C(F)(F)F (centres undefined),16.14%
29,CC(C)c1noc(CN2CCCN(Cc3cccs3)CC2)n1,67.59%
